Records with an inconclusive call do not appear. Active and inactive are the calls of the source. The call rests on the fitted dose curve; in most records, active means well fitted curve in the direction sought with a large enough effect; inconclusive means small, poorly fitted or top-dose-only effect, or another doubt; inactive means no such curve, though single readings can be large; an effect the other way counts as inactive or inconclusive.
Tests used:
[1] = Quantitative High-Throughput drug screen in 47 multiple myeloma cell lines against the NCATS MIPE library collection: KMM1_JCRB cell viability assay (AID 1918960); settings: KMM1 myeloma viability, CellTiter-Glo ATP luminescence, 48 h; series mostly up to 45.8 µM; further: nearly all actives have a fitted effect of over 30% in size
Method in brief: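 Myeloma cells, 500 per well, were exposed to MIPE 4.0 drugs by pin transfer for 48 h at 37 °C, 5% CO2. Viability was read as ATP luminescence with CellTiter-Glo, normalised to DMSO-only (100%) and medium-only (0%) wells.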

[2] = Quantitative High-Throughput drug screen in 47 multiple myeloma cell lines against the NCATS MIPE library collection: JIM1_ECACC cell viability assay (AID 1918964; further: potency means the concentration at half of the fitted maximal effect); settings: JIM1 myeloma viability, CellTiter-Glo ATP luminescence, 48 h; series mostly up to 45.8 µM
Method in brief: (§1)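 Luminescent ATP measurement with CellTiter-Glo gives viability, scaled between DMSO-only wells (100%) and media-only wells (0%). Cells, 500 per well, faced library compounds for 48 hours at 37C.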

[3] = Quantitative High-Throughput drug screen in 47 multiple myeloma cell lines against the NCATS MIPE library collection: INA6_PLB cell viability assay (AID 1918965; further: nearly all actives have a fitted effect of over 55% in size; further: potency means the concentration at half of the fitted maximal effect); settings: INA6 myeloma viability, CellTiter-Glo ATP luminescence, 48 h; series mostly up to 45.8 µM
Method in brief: (§2)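 Myeloma cells (500 per well) were exposed to MIPE 4.0 compounds by pin transfer and incubated 48 hours at 37C, 5% CO2. Viability was read as ATP by CellTiter-Glo luminescence, normalised to DMSO (100%) and media-only (0%) wells.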

[4] = Quantitative High-Throughput drug screen in 47 multiple myeloma cell lines against the NCATS MIPE library collection: JJN3_DSMZ cell viability assay (AID 1918966; further: nearly all actives have a fitted effect of over 50% in size; further: potency means the concentration at half of the fitted maximal effect); settings: JJN3 myeloma cells viability, CellTiter-Glo ATP, 48 h; series mostly up to 45.8 µM
Method in brief: as §1

[5] = Quantitative High-Throughput drug screen in 47 multiple myeloma cell lines against the NCATS MIPE library collection: KMS27_JCRB cell viability assay (AID 1918970); settings: KMS27 myeloma cells, CellTiter-Glo ATP viability, 48 h; series mostly up to 45.8 µM; further: nearly all actives have a fitted effect of over 30% in size; further: potency means the concentration at half of the fitted maximal effect
Method in brief: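 Luminescent ATP read-out (CellTiter-Glo, 5 min at room temperature) after 48 h compound exposure of 500 KMS27_JCRB cells per well; DMSO wells define full viability and media-only wells zero.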

[6] = Quantitative High-Throughput drug screen in 47 multiple myeloma cell lines against the NCATS MIPE library collection: Karpas417_ECACC cell viability assay (AID 1918961); settings: Karpas417 myeloma viability, CellTiter-Glo ATP luminescence, 48 h; viability (% of DMSO): at 45.8 µM (top of the series)
Method in brief: as §2

[7] = Quantitative High-Throughput drug screen in 47 multiple myeloma cell lines against the NCATS MIPE library collection: KHM11_PLB cell viability assay (AID 1918962); settings: KHM11 myeloma cell viability, CellTiter-Glo ATP luminescence, 48 h; series mostly up to 45.8 µM; further: nearly all actives have a fitted effect of over 35% in size; further: potency means the concentration at half of the fitted maximal effect
Method in brief: (§3)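 CellTiter-Glo luminescence (ATP) after 48 h compound exposure, 37C/5% CO2; 500 cells/well; MIPE 4.0 approved/investigational drugs pinned in; DMSO = 100%, media only = 0% viability.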

[8] = Quantitative High-Throughput drug screen in 47 multiple myeloma cell lines against the NCATS MIPE library collection: JIM3_ECACC cell viability assay (AID 1918963; further: nearly all actives have a fitted effect of over 35% in size; further: potency means the concentration at half of the fitted maximal effect); settings: JIM3 myeloma viability, CellTiter-Glo ATP, 48 h; series mostly up to 45.8 µM
Method in brief: as §3

[9] = Quantitative High-Throughput drug screen in 47 multiple myeloma cell lines against the NCATS MIPE library collection: H1112_PLB cell viability assay (AID 1918967; further: nearly all actives have a fitted effect of over 30% in size; further: potency means the concentration at half of the fitted maximal effect); settings: H1112 myeloma cells viability, ATP luminescence, 48 h; series mostly up to 45.8 µM
Method in brief: as §1

[10] = Quantitative High-Throughput drug screen in 47 multiple myeloma cell lines against the NCATS MIPE library collection: Karpas25_ECACC cell viability assay (AID 1918968; further: nearly all actives have a fitted effect of over 35% in size; further: potency means the concentration at half of the fitted maximal effect); settings: Karpas25 myeloma viability, CellTiter-Glo ATP, 48 h; series mostly up to 45.8 µM
Method in brief: as §1

CC1CCC(C(=O)N(c2cc(C#CC(C)(C)C)sc2C(=O)O)C2CCC(O)CC2)CC1 (centres undefined)
Potency [1]: inactive
Potency [2]: inactive
Potency [3]: 26.4 µM (active)
Potency [4]: 18.7 µM (active)
Potency [5]: inactive

CCCCCN(C)CCC(O)(P(=O)(O)O)P(=O)(O)O
viability (% of DMSO) [6]: 78.6% (active)
Potency [7]: inactive
Potency [8]: inactive
Potency [2]: inactive
Potency [3]: inactive
Potency [9]: inactive
Potency [10]: inactive
Potency [5]: inactive

CCc1ccc(C=C2SC(=S)NC2=O)cc1
Potency [7]: inactive
Potency [2]: inactive
Potency [3]: 2.35 µM (active)

CCn1c(C(=O)N(C2CC2)C2CC2)cc2c3c(ncn3C)c(Nc3cc(C)n(C)n3)nc21
Potency [8]: 18.7 µM (active)
Potency [3]: 16.6 µM (active)
Potency [4]: 20.9 µM (active)
Potency [9]: 18.7 µM (active)
Potency [5]: inactive

Oc1ccc(C2CCN(c3ccnc4ccccc34)CC2)cc1O
Potency [7]: 8.33 µM (active)
Potency [8]: 11.8 µM (active)
Potency [3]: 7.43 µM (active)
Potency [4]: 16.6 µM (active)
Potency [10]: 7.43 µM (active)
Potency [5]: 18.7 µM (active)

O=c1cc(-c2cccc3c2Sc2ccccc2S3)oc(N2CCOCC2)c1
Potency [8]: 16.6 µM (active)
Potency [2]: 16.6 µM (active)
Potency [3]: 18.7 µM (active)
Potency [10]: 14.8 µM (active)

O=C(O)c1c(Cl)c(Cl)c(Cl)c(Cl)c1-c1c2cc(I)c(=O)c(I)c-2oc2c(I)c(O)c(I)cc12
Potency [8]: 7.43 µM (active)
Potency [2]: 2.35 µM (active)
Potency [3]: 10.5 µM (active)
Potency [4]: 5.9 µM (active)
Potency [9]: 3.32 µM (active)
Potency [10]: 7.43 µM (active)

COc1ccc2c(Oc3ccc(NC(=O)c4c(C)n(CC(C)(C)O)n(-c5ccccc5)c4=O)cc3F)ccnc2c1
Potency [6]: inactive
Potency [4]: 8.33 µM (active)
Potency [9]: 20.9 µM (active)

CN[C@@H](C)C(=O)N[C@H]1CN(C(=O)CC(C)C)CC[C@H]2CC[C@@H](C(=O)NC(c3ccccc3)c3ccccc3)N2C1=O
Potency [8]: 9.35 µM (active)
Potency [3]: 8.33 µM (active)

NC(=O)[C@@H](CCC(F)(F)F)N(Cc1ccc(-c2ncon2)cc1F)S(=O)(=O)c1ccc(Cl)cc1
Potency [7]: inactive
Potency [3]: 26.4 µM (active)
Potency [5]: inactive

O=C(O)c1ccc(-c2cc3cccnc3c(-c3ccc4nonc4c3)n2)cc1
Potency [7]: 20.9 µM (active)
Potency [3]: 20.9 µM (active)
Potency [10]: 23.5 µM (active)

COc1ccc2c(Oc3ccc(NC(=O)c4c(C)n(CC(C)(C)O)n(-c5ccccc5)c4=O)nc3)ccnc2c1
Potency [8]: inactive
Potency [2]: inactive
Potency [9]: inactive
Potency [5]: inactive

O=C(O)C(O)Cc1ccc(O)c(O)c1 (centres undefined)
Potency [8]: inactive
Potency [2]: inactive
Potency [4]: 23.5 µM (active)
Potency [9]: inactive
Potency [5]: inactive

CC1(C)Cc2c(sc(NC(=S)NC(=O)c3ccccc3)c2C(=O)O)CO1
Potency [7]: inactive
Potency [2]: inactive

CC=CC[C@@H](C)C(=O)[C@H]1C(=O)N[C@@H](C(C)C)C(=O)N(C)CC(=O)N(C)[C@@H](CC(C)C)C(=O)N[C@@H](C(C)C)C(=O)N(C)[C@@H](CC(C)C)C(=O)N[C@@H](C)C(=O)N[C@H](C)C(=O)N(C)[C@@H](CC(C)C)C(=O)N(C)[C@@H](CC(C)C)C(=O)N(C)[C@@H](C(C)C)C(=O)N1C
Potency [8]: 23.5 µM (active)

COc1ccc(-c2coc3cc(O)ccc3c2=O)cc1
Potency [8]: inactive
Potency [2]: inactive
Potency [3]: inactive
Potency [4]: inactive
Potency [9]: inactive
Potency [10]: inactive
Potency [5]: inactive

CN(C)Cc1cccc(N=C(c2ccccc2)c2c(O)[nH]c3cc(C(=O)N(C)C)ccc23)c1
Potency [7]: 5.9 µM (active)
Potency [8]: 1.87 µM (active)
Potency [3]: 18.7 µM (active)

c1ccc2c(Cc3c[nH]c4ccccc34)c[nH]c2c1
Potency [7]: 4.18 µM (active)
Potency [8]: 10.5 µM (active)
Potency [3]: 3.32 µM (active)
Potency [4]: 26.4 µM (active)
Potency [9]: 1.05 µM (active)
Potency [10]: 1.05 µM (active)

COc1cc(N2CCC(N3CCN(C)CC3)CC2)ccc1Nc1ncnc(Nc2ccccc2S(=O)(=O)C(C)C)n1
Potency [8]: 5.26 µM (active)
Potency [2]: inactive
Potency [3]: 14.8 µM (active)

COCCOC(=O)C1=C(C)NC2=C(C(=O)CC(c3ccccc3OC)C2)C1c1cccc(O)c1 (centres undefined)
Potency [7]: 11.8 µM (active)
Potency [8]: 20.9 µM (active)
Potency [2]: 9.35 µM (active)
Potency [3]: 1.66 µM (active)
Potency [10]: 13.2 µM (active)

O=C1NC(=O)C(=Cc2ccc3c(c2)OC(F)(F)O3)S1
Potency [7]: 13.2 µM (active)
Potency [2]: inactive
Potency [3]: 26.4 µM (active)
Potency [9]: 20.9 µM (active)
Potency [10]: 18.7 µM (active)

C=C1C(=O)OC(CCCCCCCC)C1C(=O)O (centres undefined)
Potency [7]: inactive
Potency [2]: inactive
Potency [3]: 18.7 µM (active)
Potency [10]: 26.4 µM (active)
Potency [5]: inactive

— PubChem BioAssay (NCATS)
